Bioassay records as filed in PubChem.
An excerpt weighted towards active compounds, which were near 2.9% of everything screened.
ClpP mod: qHTS Assay for Activators of ClpP. ATP-dependent Clp protease proteolytic subunit (Bacillus subtilis (strain 168)), P80244. purified B. subtilis ClpP, FRET peptide cleavage, 20 min. Potency, µM (doses to about 57.5 µM), for inactives: at the highest dose activity change, negative = active. 340,000 tested, 1.9% active. AID 651965, 2013; active = well fitted falling curve with a large enough effect; inconclusive = small, poorly fitted or top-dose-only effect; inactive = no such curve, though single readings can be large or run the other way; also: potency is read from the fitted curve at half-maximal effect; the source files actives as falling curves though it sought activators and does not explain the sign; nearly all actives have a fitted effect of over 65% in size
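Buffer: 100 mM Tris/HCl pH8, 100 mM KCl, 0.05% low protease BSA, 2.5% glycerol, 0.01% Tween-20. ClpP 10 microg/mL final; 20 min RT; delta FRET normalized to ADEP and DMSO controls.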
LDHA inh: qHTS assay for inhibitors of human lactate dehydrogenase. L-lactate dehydrogenase A chain (Homo sapiens), P00338. purified LDHA, NADH/diaphorase-resazurin fluorescence; stronger effect = lower value. activity change, % (values are at about 110 or 230 µM). 480,000 tested, 0.15% active; in the data active = activity change below about -30%; inconclusive = mostly about -25% to -30%;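 also: plate controls were DMSO wells for no effect and wells without enzyme for full effect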
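Human LDH5 at 2 nM final in Tris HCl pH 7.4 with 0.06 mM NADH and 0.2 mM pyruvate, reacted 5 minutes at room temperature. Remaining NADH coupled via diaphorase/resazurin; resorufin fluorescence read at 0 and 20 minutes, normalized to enzyme-free and DMSO wells.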
p53 reactivation: qHTS assay for re-activators of p53 using a Luc reporter; H1299 p53-A138V BP100-luciferase reporter, luminescence, 24 h; Potency, µM (series often up to 92.2 µM), for inactives: at the highest dose activity change, positive = activation, hits mostly activators; 320,000 tested, 0.063% active; AID 504706, 2011; also: potency is read from the fitted curve at half-maximal effect; % of control where 0% means no effect; nearly all actives have a fitted effect of over 45% in size
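H1299 (p53-null), stable ts p53-A138V + BP100-Luc; 1000 cells/well, Opti-MEM/10% FBS; cpd 4 pt, 1:5; 24 h, 37 deg C, 5% CO2; detection reagent 10 min RT; luminescence.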
HEK293 tox: qHTS of GLP-1 Receptor Inverse Agonists: Cytotox Screen; Potency, µM (series often up to 38.3 µM), without a hit: top-dose activity change, negative = inhibition, usual class: inhibitors; HEK293 cAMP-luciferase reporter cells, luminescence, 24 h; 410,000 tested, 0.13% active; AID 624418, 2012;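 also: loss of luciferase light is scored as toxicity; potency is read from the fitted curve at half-maximal effect; % is scaled to controls: 0 for no effect and ±100 for the full control effect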
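Here, cytotoxicity is scored as loss of luminescence. The MLSMR collection was tested on cells seeded in medium containing 10% Nu serum, with a 24 hr compound exposure preceded by 12 hours of culture.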
GLP1R ag: qHTS of GLP-1 Receptor Agonists | Glucagon-like peptide 1 receptor (Homo sapiens), P43220 | HEK293 GLP-1R CRE-luciferase, luminescence, 4-6 h; cells express a hypersensitive GLP-1R form | Potency, µM (titrated, usually from 45.6 µM), for the others: at the top dose activation, actives largely listed as activators | 380,000 tested, 0.007% active | AID 624172, 2012; also: potency is read from the fitted curve at half-maximal effect; % of control where 0% means no effect
Target sequence (P43220 whole entry, looked up): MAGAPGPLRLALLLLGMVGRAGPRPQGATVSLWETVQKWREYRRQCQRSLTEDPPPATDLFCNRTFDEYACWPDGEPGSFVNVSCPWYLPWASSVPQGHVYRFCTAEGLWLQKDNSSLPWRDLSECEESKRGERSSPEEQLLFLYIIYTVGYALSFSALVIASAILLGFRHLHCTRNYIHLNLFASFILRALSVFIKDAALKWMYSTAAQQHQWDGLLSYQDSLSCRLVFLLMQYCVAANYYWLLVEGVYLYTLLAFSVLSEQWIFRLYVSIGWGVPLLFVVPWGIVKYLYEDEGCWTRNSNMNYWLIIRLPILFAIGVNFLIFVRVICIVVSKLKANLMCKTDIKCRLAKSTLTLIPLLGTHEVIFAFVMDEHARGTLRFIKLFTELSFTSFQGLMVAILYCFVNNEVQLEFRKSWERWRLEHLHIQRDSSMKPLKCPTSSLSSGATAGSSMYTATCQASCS
GLP1R inv ag: qHTS of GLP-1 Receptor Inverse Agonists (Inhibition Mode); Glucagon-like peptide 1 receptor (Homo sapiens), P43220; HEK293 GLP-1R CRE-luciferase, luminescence, 24 h; GLP-1R form is constitutively active; Potency, µM (highest dose often 38.3 µM), for the others: at the top dose activity change, negative = inhibition, usual class: inhibitors; 410,000 tested, 1.6% active; also: potency is read from the fitted curve at half-maximal effect; % is scaled to controls: 0 for no effect and ±100 for the full control effect; nearly all actives have a fitted effect of over 55% in size
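Inverse agonists were sought by their lowering of basal cAMP reporter luciferase output in HEK293 cells stably carrying constitutively active human GLP-1R, after 24 h compound treatment.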
Numbers without * were called inactive; u = inconclusive; x = no result shown; [ ] = dose if it differs, or a comment. Unless noted, calls follow the shape of the dose curve; as a rule, active = well fitted curve in the direction sought with a large enough effect; inconclusive = small, poorly fitted or top-dose-only effect, or another doubt; inactive = no such curve, though single readings can be large; an effect the other way counts as inactive or inconclusive.

SMILES	ClpP mod	LDHA inh	p53 reactivation	HEK293 tox	GLP1R ag	GLP1R inv ag
COc1ccc([C@H]2N[C@]3(CCCN(Cc4ccc(C(F)(F)F)cc4)C3=O)[C@H]3C(=O)N(Cc4ccccc4)C(=O)[C@@H]23)cc1	1%	-6	x	-20%	-2%	u
COc1cccc(C(=O)Oc2c(Br)cc(Br)cc2/C=N/NC(=O)c2cc(C)[nH]n2)c1	0%	-2	6%	-1%	0%	6.3µM*
Cc1ccc(C)c(N2CCN(C(=O)c3ccc4[nH]c(C)c(C)c4c3)CC2)c1	-6%	-2	x	-27%	x	7.9µM*
Cc1ccc(CNc2nc(C)c(C(=O)N(C)C)s2)cc1	x	-6	u	2%	8%	10%
COc1cc2c(c3ccccc13)CCCC2=O	28µM*	1	x	-3%	4%	0%
CCn1ccc2cc(S(=O)(=O)N3CCCN(C(=O)Nc4cccc(Cl)c4)CC3)ccc21	-10%	-2	x	-4%	14%	u
O=C(CC1S/C(=N/N=C2CCCCCC2)NC1=O)Nc1ccccc1F (configuration not stated)	1%	-2	x	u	0%	6%
Cc1cc(N2CCN(Cc3nc(-c4ccc(Cl)cc4)oc3C)CC2)cc(C)n1	x	-6	-4%	u	8%	1µM*
COc1ccc(OC)c(NC(=O)CSc2nnc(C3CCCCC3)n2-c2ccccc2)c1	-2%	-1	-12%	2%	6%	4µM*
CSc1ccccc1C(=O)Nc1ccc2c(c1)-c1ccccc1C2	x	-1	x	x	x	x
CC(=O)Nc1ccc2nc(NC(=O)COc3ccccc3C)sc2c1	-1%	-7	2%	0%[0.307 µM]	-5%	-3%[0.307 µM]
CC(C(=O)N1CCN(C(=O)c2ccco2)CC1)n1sc2ccccc2c1=O (configuration not stated)	1%	-1	25%	-6%	7%	-17%
O=C(N1CCN=C1SCc1cccnc1)C12CC3CC(CC(C3)C1)C2	-1%	-4	u	3%	-10%	3.5µM*
O=C(O)c1ccc(NS(=O)(=O)c2cccc(C(=O)Nc3cccc(C(=O)O)c3)c2)cc1	-2%	-2	-1%	4%	-2%	-14%
Cc1ccc(N2C(N)=NC(N)=NC23CCCC3)c(C)c1	28µM*	-2	-2%	2%	-2%	9%
CCOc1ccc(CCNC(=O)COC(=O)c2cccc(S(=O)(=O)N3CCCCC3)c2)cc1OCC	-1%	-3	1%	7%	6%	2%
CCn1c(C)c(C)c2cc(C(=O)N3CCN(c4ccccc4)CC3)ccc21	0%	3	-8%	3%	-2%	u
COCc1c(C(=O)N2CCN(S(=O)(=O)c3ccccc3Cl)CC2)oc2ccccc12	1%	-6	-3%	-2%	21%	u
COc1cc(C(=O)N(Cc2cccnc2)Cc2cc3cc4c(cc3[nH]c2=O)OCCO4)cc(OC)c1OC	28µM*	8	-7%	-7%	u	-1%
CCOC(=O)N1CCN(Cc2c(O)ccc3ccccc23)CC1	x	33	0%	-6%	11%	-21%
COc1ccc(C(=O)c2cc(C(C)=O)c(Nc3ccccc3)s2)cc1	-26%	-3	-3%	145%	15%	u
CCOC(=O)c1c(NC(=O)C2COc3ccccc3O2)sc2c1CCN(Cc1ccccc1)C2 (configuration not stated)	25µM*	-10	30%	-4%	2%	u
O=C1[C@H]2[C@@H](c3ccc(C(F)(F)F)cc3)N[C@]3(CCCN(Cc4ccc(C(F)(F)F)cc4)C3=O)[C@H]2C(=O)N1Cc1ccccc1	2%	0	x	3%	-4%	4.5µM*
Cc1noc(NS(=O)(=O)c2ccc(NC(=O)c3nn(-c4ccc(F)cc4)ccc3=O)cc2)c1C	1%	-9	-3%	-15%	-5%	10%
